In PubChem BioAssay AID493174 (National Center for Advancing Translational Sciences (NCATS), 2011) one finds Potency data, which are given here for one molecule.

Results filed as inconclusive are left out. Calls of active or inactive are those of the source. The call rests on the fitted dose curve; in most records, active means well fitted inhibition curve with a large enough effect; inconclusive means small, poorly fitted or top-dose-only effect; inactive means flat fitted curve, though single readings scatter.

This assay in a line: Confirmatory Assay for General miRNAs Modulators and/or Inhibitors/Activators of miR-21: second round cherrypicks. The note with it: HeLa miR-21 FLuc reporter, luciferase luminescence, 48 h. The text has this:
MLPCN Grant: 1 R21 NS059478-01 Assay Provider: Qihong Huang, The Wistar Institute NCGC Assay Overview: MicroRNAs (miRNAs) are endogenously encoded small (~20-25 nucleotides), nonprotein-coding RNAs that are involved in post-transcriptional repression of target messenger RNAs (mRNAs) (Le and Hannon, 2004). Estimated to be involved in the regulation of 30% of all protein-coding mRNAs (Filipowicz et al., 2008), miRNAs play a significant role in many biological processes including cellular differentiation and tissue development (Ghildiyal and Zamore, 2009).
NCGC Assay Protocol Summary: Reagents: HeLa cells stably expressing firefly luciferase (FLuc) under the control of a CMV promoter (upstream) and a miR-21 binding sequence directly downstream of the gene. These cells endogenously express miR-21. Control compounds used were compound C3 (provided by collaborator), N6-phenyladenosine (MP Biomedicals, 0215379625), and DMSO. Assay Summary: 6uL of HeLa miR-21-FLuc cells in assay buffer (DMEM, Invitrogen #21063-029; 10% FBS, HyClone #SH30071.03) were dispensed at 2000cells/well (3.3 x 10^5 cells/mL) into Greiner solid-white TC-treated 1536-well plates using a Multidrop Combi (Thermo Fisher Scientific). […] After a 15 minute incubation to allow for cell lysis, luciferase activity was measured using a ViewLux CCD imager (PerkinElmer), with an average exposure time of 2-12 seconds. […]

As for `O=c1c2ccccc2nc(Cc2ccccc2)n1-c1ccccc1`, the Potency was 14.2 µM (active).
